# Measurements published in PubChem BioAssay.
# Calls of active or inactive are those of the source.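 The calls were made as follows: active = GFP response above 150% of the DMSO level; inconclusive = fewer than 70 events counted for a yeast strain; inactive = the rest.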
# Experiment: TOR pathway CIT2 reporter hit retest – S. cerevisiae, GFP fusion, cherry picks, mother/daughter gates, confirmation (AID 2274)
# Settings: S. cerevisiae CIT2-GFP strain, flow cytometry, 3 h; at 10 µM; stronger effect = higher value
row,SMILES,"GFP response, % of DMSO"
1,CC(C)c1nnc(SCC(=O)N2CCc3ccccc32)n1C,97.8% (inactive)
2,O=S(=O)(c1ccc(-c2ccccc2)cc1)N1CCOCC1,95.8% (inactive)
3,Cc1cc(O)c(C(=O)/C=C/c2cccc([N+](=O)[O-])c2)c(=O)o1,86.1% (inactive)
4,COc1ccccc1N=Nc1ccc(O)c2ncccc12,158% (active)
5,N=c1ccn(CC(=O)c2ccc(-c3ccccc3)cc2)cc1,96.4% (inactive)

# Same assay, conditions: S. cerevisiae CIT2-GFP strain, flow cytometry, 3 h; measured here: daughter cell gate; at 10 µM; stronger effect = higher value
row,SMILES,"GFP response, % of DMSO [%]"
1,COc1ccc(COC(=O)c2n[nH]c3ccccc23)cc1F,108
2,CCCc1cc(N2CCN(c3ccccn3)CC2)n2nc(C)c(-c3ccccc3)c2n1,154
3,O=C1c2ccccc2C2=Nc3ccccc3SC(c3cccc(F)c3)C12 (stereo not given),106
4,CCOC(=O)COc1c(Cl)cc(/C=C2\N=C(C)OC2=O)cc1OC,105
5,Cc1nn2c(N3CCN(C(=O)c4ccco4)CC3)cc(C(C)(C)C)nc2c1-c1ccccc1,97.2
6,Cc1ccc(S(=O)(=O)N(CC(=O)NCc2ccncc2)Cc2ccccc2F)cc1,101
7,Cc1ccc(N2C(=O)C3C4C=CC(CNC(=S)Nc5ccc(F)cc5)(O4)C3C2=O)cc1 (stereo not given),110
8,COc1ccc(CC(=O)Oc2ccccc2C)cc1,96.4
9,Cc1cc(C=C2C(=O)c3ccccc3C2=O)c(C)n1-c1cccc(C(=O)O)c1,110
10,CC(C)c1ccc2c(c1)C1(NN=C(c3ccccc3)S1)C(=O)N2 (stereo not given),96.5
11,O=C(N/N=C\c1ccc(F)cc1)c1cc(OCC(F)(F)F)ccc1OCC(F)(F)F,106
12,Cc1cc(NCCCN2CCOCC2)n2ncc(-c3ccccc3)c2n1,98.1
13,COc1cc(NC(C)=O)ccc1NC(=O)c1cc2ccccc2o1,98.1
14,COc1ccc(CCN2C(=O)c3cccc4cccc(c34)C2=O)cc1OC,101
15,CN(O)/C=c1/ccc2c(n1)C(=O)C=CC=2,150
16,C/C(=N\NC(=O)c1ccc(Cl)c(Cl)c1)c1cccc(NC(=O)C(C)C)c1,100
17,Cc1ccc(-c2ccc(/C=N/NC(N)=S)o2)cc1,94.8
18,CC(C)(C)c1ccc(C(=O)N/N=C/c2cccc(Cl)c2)cc1,92.3
19,Cc1ccc(S(=O)(=O)Nc2cc(Cl)c(O)c3ncccc23)cc1,100
20,CC1CCc2c(C(=O)NCc3cccnc3)csc2C1 (stereo not given),84.8

row,SMILES,"GFP response, % of DMSO [%]"
1,CCNc1nc(-c2ccc(Cl)cc2)cs1,101
2,O=C(CSc1nc2ccsc2c(=O)n1CC1CCC(C(=O)O)CC1)c1ccc(F)cc1 (stereo not given),94.8
3,CC(=O)Oc1ccc(N2C(=O)C3C4C=CC(CO)(O4)C3C2=O)cc1 (stereo not given),112
4,Oc1c(C(Nc2cccc(C(F)(F)F)c2)c2ccncc2)ccc2cccnc12 (stereo not given),102
5,COc1cc(C2CC(c3cccnc3)=NN2c2ccc(F)cc2)cc(OC)c1OC (stereo not given),97.6
6,COc1ccc(C(=O)C2CCCN(C(=O)c3cccs3)C2)cc1F (stereo not given),103
7,COC(=O)c1ccc(Cn2cc(/C=C\[N+](=O)[O-])c3ccccc32)o1,100
8,CC(C)(C)NC(=O)CN(C(=O)CCC(=O)Nc1nccs1)c1ccc(F)cc1,99.2
9,COc1ccccc1CNC(=O)CS(=O)Cc1nc(-c2ccc(OC)c(OC)c2)oc1C (stereo not given),108
10,O=C(COC(=O)C1CCN(c2ccc(C(F)(F)F)cn2)CC1)Nc1cccc(F)c1,108
11,COc1ccc(CCNc2nc(-c3sc(C)nc3C)cs2)cc1OC,103
12,O=C(Nc1c2c(nn1-c1ccccc1)CS(=O)C2)c1ccco1 (stereo not given),99.3
13,Cc1ccsc1/C=N/Nc1ncc(Cl)cc1Cl,101
14,O=C(Nc1ccc(S(=O)(=O)N2CCOCC2)cc1)c1ccc([N+](=O)[O-])cc1Cl,103
15,Cc1ccc(-c2nc(NC(=O)c3nn(C)cc3[N+](=O)[O-])sc2C)cc1C,94.6
16,CC(C)c1nnc(SCC(=O)N2CCc3ccccc32)n1C,98.1
17,O=S(=O)(c1ccc(-c2ccccc2)cc1)N1CCOCC1,95.8
18,Cc1cc(O)c(C(=O)/C=C/c2cccc([N+](=O)[O-])c2)c(=O)o1,90.5
19,COc1ccccc1N=Nc1ccc(O)c2ncccc12,126
20,N=c1ccn(CC(=O)c2ccc(-c3ccccc3)cc2)cc1,96.4

# Same assay, conditions: S. cerevisiae CIT2-GFP strain, flow cytometry, 3 h; measured here: mother cell gate; at 10 µM; stronger effect = higher value
row,SMILES,"GFP response, % of DMSO [%]"
1,COc1ccc(COC(=O)c2n[nH]c3ccccc23)cc1F,104
2,CCCc1cc(N2CCN(c3ccccn3)CC2)n2nc(C)c(-c3ccccc3)c2n1,148
3,O=C1c2ccccc2C2=Nc3ccccc3SC(c3cccc(F)c3)C12 (stereo not given),106
4,CCOC(=O)COc1c(Cl)cc(/C=C2\N=C(C)OC2=O)cc1OC,99.8
5,Cc1nn2c(N3CCN(C(=O)c4ccco4)CC3)cc(C(C)(C)C)nc2c1-c1ccccc1,95
6,Cc1ccc(S(=O)(=O)N(CC(=O)NCc2ccncc2)Cc2ccccc2F)cc1,102
7,Cc1ccc(N2C(=O)C3C4C=CC(CNC(=S)Nc5ccc(F)cc5)(O4)C3C2=O)cc1 (stereo not given),110
8,COc1ccc(CC(=O)Oc2ccccc2C)cc1,95.6
9,Cc1cc(C=C2C(=O)c3ccccc3C2=O)c(C)n1-c1cccc(C(=O)O)c1,113
10,CC(C)c1ccc2c(c1)C1(NN=C(c3ccccc3)S1)C(=O)N2 (stereo not given),88
11,O=C(N/N=C\c1ccc(F)cc1)c1cc(OCC(F)(F)F)ccc1OCC(F)(F)F,103
12,Cc1cc(NCCCN2CCOCC2)n2ncc(-c3ccccc3)c2n1,93.4
13,COc1cc(NC(C)=O)ccc1NC(=O)c1cc2ccccc2o1,101
14,COc1ccc(CCN2C(=O)c3cccc4cccc(c34)C2=O)cc1OC,96.8
15,CN(O)/C=c1/ccc2c(n1)C(=O)C=CC=2,161
16,C/C(=N\NC(=O)c1ccc(Cl)c(Cl)c1)c1cccc(NC(=O)C(C)C)c1,96.8
17,Cc1ccc(-c2ccc(/C=N/NC(N)=S)o2)cc1,96.6
18,CC(C)(C)c1ccc(C(=O)N/N=C/c2cccc(Cl)c2)cc1,92.6
19,Cc1ccc(S(=O)(=O)Nc2cc(Cl)c(O)c3ncccc23)cc1,96.8
20,CC1CCc2c(C(=O)NCc3cccnc3)csc2C1 (stereo not given),88.2

row,SMILES,"GFP response, % of DMSO [%]"
1,CCNc1nc(-c2ccc(Cl)cc2)cs1,106
2,O=C(CSc1nc2ccsc2c(=O)n1CC1CCC(C(=O)O)CC1)c1ccc(F)cc1 (stereo not given),92.3
3,CC(=O)Oc1ccc(N2C(=O)C3C4C=CC(CO)(O4)C3C2=O)cc1 (stereo not given),104
4,Oc1c(C(Nc2cccc(C(F)(F)F)c2)c2ccncc2)ccc2cccnc12 (stereo not given),94.5
5,COc1cc(C2CC(c3cccnc3)=NN2c2ccc(F)cc2)cc(OC)c1OC (stereo not given),96
6,COc1ccc(C(=O)C2CCCN(C(=O)c3cccs3)C2)cc1F (stereo not given),99.3
7,COC(=O)c1ccc(Cn2cc(/C=C\[N+](=O)[O-])c3ccccc32)o1,92.1
8,CC(C)(C)NC(=O)CN(C(=O)CCC(=O)Nc1nccs1)c1ccc(F)cc1,101
9,COc1ccccc1CNC(=O)CS(=O)Cc1nc(-c2ccc(OC)c(OC)c2)oc1C (stereo not given),103
10,O=C(COC(=O)C1CCN(c2ccc(C(F)(F)F)cn2)CC1)Nc1cccc(F)c1,102
11,COc1ccc(CCNc2nc(-c3sc(C)nc3C)cs2)cc1OC,99.7
12,O=C(Nc1c2c(nn1-c1ccccc1)CS(=O)C2)c1ccco1 (stereo not given),96
13,Cc1ccsc1/C=N/Nc1ncc(Cl)cc1Cl,84.6
14,O=C(Nc1ccc(S(=O)(=O)N2CCOCC2)cc1)c1ccc([N+](=O)[O-])cc1Cl,99.7
15,Cc1ccc(-c2nc(NC(=O)c3nn(C)cc3[N+](=O)[O-])sc2C)cc1C,93.3
16,CC(C)c1nnc(SCC(=O)N2CCc3ccccc32)n1C,96.6
17,O=S(=O)(c1ccc(-c2ccccc2)cc1)N1CCOCC1,93.8
18,Cc1cc(O)c(C(=O)/C=C/c2cccc([N+](=O)[O-])c2)c(=O)o1,81.5
19,COc1ccccc1N=Nc1ccc(O)c2ncccc12,161
20,N=c1ccn(CC(=O)c2ccc(-c3ccccc3)cc2)cc1,95.6
